# PI5P4Ka inh: qHTS for Inhibitors of phosphatidylinositol 5-phosphate 4-kinase (PI5P4K) | Phosphatidylinositol 5-phosphate 4-kinase type-2 alpha (Homo sapiens), P48426 | PI5P4Kalpha enzyme, ADP-Glo luminescence, 60 min; stronger effect = lower value | max response, % | actives 1.2% (n = 330,000) | AID 652105, 2013; active = max response of -50% or lower; inconclusive = between -30% and -50%; inactive = -30% or higher; also: value at the top dose of about 77 µM
#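 Compounds were pin-transferred onto PI5P4Kalpha and substrate in HEPES pH 7.4 buffer with EGTA, CHAPS and 5% DMSO. ATP (5 microM final) started the reaction, which ran 60 minutes at room temperature before ADP-Glo detection.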
# CtBP-E1A blk: qHTS Assay for Inhibitors of the CtBP/E1A Interaction. CtBP / adenovirus E1A interaction (AlphaScreen). AlphaScreen GST-E1A/His-CtBP binding, 1536-well; stronger effect = lower value. activity change, % (no concentration beside the values). actives 0.49% (n = 340,000). AID 651724, 2012
#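 AlphaScreen with 125 nM GST-E1A and 125 nM His-CtBP (5X stocks) in Tris pH 8.0, 300 mM NaCl, BSA, Tween 20, TCEP. Compounds preincubated 2 h at 37 deg C, then glutathione donor/nickel acceptor beads added for 1 h at 37 deg C in dark.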
# PI4K2A block: qHTS for small molecular inhibitors of PI4K2A; Phosphatidylinositol 4-kinase type 2-alpha (Homo sapiens), Q9BTU6; purified PI4K2A, ADP-Glo luminescence, 1 h; stronger effect = lower value; activity change, negative = inhibition, % at 76.9 µM; actives 0.13% (n = 420,000); AID 1346378, 2018; in the data active = activity change below about -50%; inconclusive = mostly about -30% to -49%;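 also: -100% = wells without enzyme as full effect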
#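 Compounds are screened against recombinant PI4K2A using PI as substrate and ATP, the latter dispensed at 300 microM. Reactions run one hour at ambient temperature before ADP-Glo detection; full inhibition defined by wells lacking enzyme.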
# Six1-Eya2 inh: qHTS Assay for Inhibitors of the Six1/Eya2 Interaction; Homeobox protein SIX1 (Homo sapiens) + Protein phosphatase EYA2 (Homo sapiens), …; AlphaScreen GST-Six1/His-Eya2 binding, biochemical; stronger effect = lower value; activity change, % (concentration not given with the values); actives 0.56% (n = 360,000)
# Target sequence (O00167 whole entry, looked up): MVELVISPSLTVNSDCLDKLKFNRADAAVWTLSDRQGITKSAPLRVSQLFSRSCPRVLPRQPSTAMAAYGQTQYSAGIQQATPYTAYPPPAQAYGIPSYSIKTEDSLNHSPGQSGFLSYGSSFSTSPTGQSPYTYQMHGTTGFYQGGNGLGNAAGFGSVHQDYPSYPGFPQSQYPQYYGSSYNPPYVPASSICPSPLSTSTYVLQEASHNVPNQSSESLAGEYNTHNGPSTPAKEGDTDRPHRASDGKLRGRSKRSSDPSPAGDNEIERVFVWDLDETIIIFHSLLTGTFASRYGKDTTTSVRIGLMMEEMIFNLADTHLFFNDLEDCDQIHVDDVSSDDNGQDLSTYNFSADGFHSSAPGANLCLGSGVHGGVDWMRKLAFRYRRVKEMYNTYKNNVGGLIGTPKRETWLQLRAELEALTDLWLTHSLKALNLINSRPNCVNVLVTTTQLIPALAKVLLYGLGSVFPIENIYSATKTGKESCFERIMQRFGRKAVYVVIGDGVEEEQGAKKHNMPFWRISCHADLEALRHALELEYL
# Target sequence (Q15475 whole entry, looked up): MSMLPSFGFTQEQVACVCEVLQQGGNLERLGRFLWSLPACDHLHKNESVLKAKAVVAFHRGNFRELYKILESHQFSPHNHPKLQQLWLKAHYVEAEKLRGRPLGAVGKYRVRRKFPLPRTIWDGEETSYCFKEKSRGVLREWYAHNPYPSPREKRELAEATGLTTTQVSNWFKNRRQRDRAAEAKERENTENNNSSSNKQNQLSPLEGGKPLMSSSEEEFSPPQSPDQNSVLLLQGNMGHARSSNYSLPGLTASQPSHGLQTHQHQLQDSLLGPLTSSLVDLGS
#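 Homogeneous AlphaScreen proximity assay pairing GST-Six1 with His-tagged Eya2 (added as 5X mix: 250 nM and 500 nM) in 50 mM Tris pH 8.0, 300 mM NaCl, 1 mM TCEP. Glutathione donor and nickel acceptor beads; 1 h, 37 °C, dark.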
# pAkt inh: HTS Assay for Inhibitors of Akt Phophorylation: Primary Screen; Neuro2A IGF-stimulated pAkt S473 HTRF, 20 min; stronger effect = lower value; activity change, % for hits at 50 µM; actives 0.32% (n = 360,000); AID 651550, 2012; in the data active = activity change below about -80%; inconclusive = mostly about -51% to -80%
#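 Single-point screen (50 µM final compound) in Neuro2A cells stimulated 20 min with 6 nM IGF at 37 deg C. After lysis, Ser473-phosphorylated Akt read by HTRF (ex 330 nm, em 615/665 nm) as the 665/615 ratio.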
# Starred values were filed as active, the others as inactive; i = inactive; u = inconclusive; x = no result shown. A selection: hits, their analogues and other compounds. The true share with any hit is near 1.8%. Rule as the data show it, unless noted: active = activity change below about -65%; inconclusive = mostly about -30% to -63%; inactive = weaker than that. Unless noted, % is scaled to controls: 0 for no effect and ±100 for the full control effect.
SMILES,PI5P4Ka inh,CtBP-E1A blk,PI4K2A block,Six1-Eya2 inh,pAkt inh
O=C(c1ccc(S(=O)(=O)N2CCCC2)cc1)N1CCCCC1,-2,-6,-8,-5,i
O=C(Cn1cc(C(=O)c2ccco2)c2ccccc21)NCc1ccco1,0,-7,-11,-2,-105%*
O=C(COc1ccccc1[N+](=O)[O-])Nc1cc(Cl)ccc1C(=O)O,-55*,x,-1,-9,i
CC(=O)Nc1ccc(NC(=O)c2ccc([N+](=O)[O-])cc2Cl)cc1,1,-3,1,4,i
Cc1ccc(S(=O)(=O)N2CCN(C(=O)Cc3ccsc3)CC2)c(C)c1,-10,1,1,5,i
O=C(CSc1ccc2ccccc2c1)Nc1ccncc1,x,1,3,-1,i
COc1ccc(N2C(=O)CCC(C(=O)NCc3ccccn3)C2c2ccc(OC)c(OC)c2)cc1 (configuration not stated),-3,-1,-3,3,i
S=C(NCc1ccco1)N/N=C/c1ccc(Cl)cc1,14,-9,-3,-11,i
Cc1ccc(CN2C(=O)N/C(=C\c3ccc(-c4ccc(C(=O)O)cc4C)o3)C2=O)cc1,-23,11,0,-8,i
Cc1ccc2nc(/C(C#N)=C/c3ccc(O)c(O)c3)[nH]c2c1,-69*,-25,3,-7,i
CN(CC(=O)NCc1cccs1)CC(=O)Nc1ccccc1Cl,1,-1,6,4,i
Cc1ccc(C(=O)NCC(=O)N2CCCCCCC2)cc1C,0,6,-4,-2,i
Cc1cc(NS(=O)(=O)c2ccc(Nc3nc(-c4sc(N)nc4C)cs3)cc2)no1,136,-90*,u,-91*,i
CC(C)S(=O)(=O)C1=NSC2=NC(=O)/C(=C\c3ccc(OC(=O)c4ccco4)cc3)C(=N)N21,-76*,x,-9,-21,x
NC(=O)c1ncn([C@@H]2O[C@H](CO)[C@@H](O)[C@H]2O)c1N,x,x,2,x,x
COc1cc(/C=C(\C#N)C(=O)NC(C)C)ccc1OCc1ccc(C(=O)O)cc1,-14,-73*,-1,-1,i
COc1cccc(/C=N/NC(=O)c2ccncc2)c1OC(=O)c1ccc(Br)cc1,0,-81*,-3,u,i
O=C(N/N=C\c1ccc(O)c([N+](=O)[O-])c1)C1COc2ccccc2O1 (configuration not stated),-23,x,-2,2,i
CC(C)C(=O)NC(c1cccs1)c1cc([N+](=O)[O-])c2cccnc2c1O (configuration not stated),-84*,-91*,-8,-97*,i
Cc1ccc(OCC(=O)N/N=C\c2c(C)[nH]n(-c3ccccc3)c2=O)c([N+](=O)[O-])c1,-13,-81*,-10,-91*,i
NC(=S)N/N=C/c1coc2ccc(O)cc2c1=O,-72*,x,-12,u,i
CCc1nnc(NC(=O)c2ccc(Cl)nc2)s1,-7,-6,0,0,i
O=C(Nc1ccc(Br)cn1)c1ccc(Br)s1,-7,10,4,12,i
O=C(Nc1ccccc1)Nc1ccc(O)c2ccccc12,-52*,x,-27,-16,i
Cc1cc(N2CCN(C3CCCC3)CC2)n2c(nc3ccccc32)c1C#N,0,4,-1,4,i
SMILES,PI5P4Ka inh,CtBP-E1A blk,PI4K2A block,Six1-Eya2 inh,pAkt inh
COc1cc(/C=N/NC(=S)NCc2ccco2)cc(OC)c1OC,-2,-26,13,-20,i
O=C1CSC(=S)N1N=Cc1ccc2c(c1)OCO2,-51*,u,-14,u,i
O=C(O)c1ccc(N2C(=O)/C(=C/c3ccc(-c4ccc([N+](=O)[O-])cc4)o3)C=C2c2ccccc2)cc1,-94*,-12,-6,-21,i
Cc1ccc(-c2nnc3ccc(SCC(=O)Nc4cc(C)on4)nn23)cc1,x,-8,3,-3,i
Cc1ccc(/C=C/C(=O)O)cc1S(=O)(=O)N1CCc2ccccc2C1,u,x,1,8,i
CCCCCCNc1cc2n(c(=O)n1)CCc1cc(OC)c(OC)cc1-2,x,-81*,0,-71*,i
Cn1c(CCNC(=O)c2ccco2)nc2ccccc21,-3,4,-5,3,i

# Assay outcomes deposited in PubChem BioAssay by National Center for Advancing Translational Sciences (NCATS).
